Assay results reported in PubChem BioAssay (EPA / NIEHS).
Some structures have more than one record in an assay (separate samples or runs), and their calls can disagree. Activity calls are given as the source filed them. Rule for the calls: active = hit-call score of the fitted dose curve at least 0.9, where 1 is the maximum; inactive = score below 0.9.

experiment: CCTE_Shafer_MEA_dev_per_network_spike_spike_percent: CCTE's Neural Network Formation Assay for Percent of Spikes in a Network Spike, Shafer Lab (AID 2284054)
Experimental: CCTE_Shafer_MEA_dev assay is conducted using Axion Biosystems 48 well microelectrode array (MEA) plates and Maestro recording system. Each well of the MEA plate contains a grid of 16 microelectrodes embedded in the culture surface. Electrically active cells, such as neurons, can be cultured over the electrodes, and electrical activity in these cells can be recorded extracellularly. The spontaneous firing of neurons is captured from each electrode on a microsecond timescale providing both temporally and spatially precise data. […] The CCTE_Shafer_MEA_dev assay uses primary cultures of rat cortical neurons. Recordings are made on days post-plating 5, 7, 9 and 12. As these cultures mature over time, neural networks develop functional activity and form cohesive networks in which electrical activity can be highly coordinated. CCTE_Shafer_MEA_dev_per_network_spike_spike_percent is 1 of 19 assay components of the CCTE_Shafer_MEA_dev assay. It measures the percent of spikes (action potential firings) in a network spike (temporally-clustered group of spikes across multiple electrodes) as the number of spikes that occur within a 0.05 s time window at the peak of a network spike divided by the total number of spikes during a recording in a microelectrode array (MEA) using Axion Biosystems Maestro 768 channel amplifier with the AxIS adaptive spike detector. To collapse across multiple recordings made on days post-plating 5, 7, 9 and 12, the trapezoidal area-under-the-curve of the component is calculated.Data from the assay component CCTE_Shafer_MEA_dev_per_network_spike_spike_percent was analyzed into 1 assay endpoint. This assay endpoint, CCTE_Shafer_MEA_dev_per_network_spike_spike_percent, was analyzed in the negative analysis fitting direction relative to DMSO as the negative control and baseline of activity. Using a type of functional reporter, gain or loss-of-signal activity can be used to understand electrical activity.
On the day prior to culture, each well was coated thoroughly with 150 uL of 0.05% polyethyleneimine (PEI, Sigma Cat P3143) in 50 mM HEPES (Sigma Cat H7523) at a pH of 8. The plate was incubated at 37C for one hour. PEI was rinsed out with 500 uL of sterile water three times. Plates were stored at 4C until the day of culture. This culture was plated at a seeding density of 1.5 x 10^5 cells/well on a 48-well MEA plate, prepared as described above. Cells were administered via a 25 uL media/laminin ([…]; Sigma Cat L2020-1MG) drop directly onto the microelectrode array, as adding the cells with the laminin results in better attachment than pre-coating with laminin. After 2 hours, an additional 475 uL of cortical media was added and the cells returned to the incubator. Exposure starts at day 0 of plating and is continued over twelve days of network development until the experiment is terminated. Cells are fed with fresh medium on DIV 5 and 9, following the recordings on those days. The entire volume of media in the well is exchanged and any vehicle or compound treatment is renewed. Complete details are found in OP-NHEERL/ISTD/SBB/TJS/2015-03-r0 (available on request, email shafer.tim@epa.gov). Measurement of the electrical activity is non-invasive, and recordings can be made from the same plate over multiple different days of the culture. In cortical neurons, this allows for the measurement of extracellular action potentials over the period during which networks form in the MEA plate.

Compound	outcome	AC50
Cc1cc(=O)[nH]c(=S)[nH]1	inactive	
CCCc1cc(=O)[nH]c(=S)[nH]1	inactive	24.9 µM (active)
O=c1[nH]cc(F)c(=O)[nH]1		0.607 µM (active)
CC(C)c1ccc(C(=O)N=C(N)N)cc1S(C)(=O)=O	inactive	
FC(F)(F)C(F)(F)C(F)(F)C(F)(F)C(F)(F)C(F)(F)CCI	inactive	
C=CCc1ccc(O)c(OC)c1	inactive	
C[Si]1(C)O[Si](C)(C)O[Si](C)(C)O[Si](C)(C)O1	inactive	
CC(=O)Oc1ccccc1C(=O)O	inactive	
OC[C@@H](O)[C@@H](O)[C@H](O)[C@H](O)CO	inactive	
